# How the values were obtained:
# [1] = target: Sphingosine kinase 1 (Homo sapiens) (UniProt Q9NYA1); conditions: at 1 µM;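 also: mean SPHK1 inhibition value reported from the GSK PKIS kinase panel screen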
# [2] = target: T1, Sphingosine kinase 2 (Homo sapiens) (UniProt Q9NRA0); conditions: at 0.1 µM
# T1 sequence (whole entry): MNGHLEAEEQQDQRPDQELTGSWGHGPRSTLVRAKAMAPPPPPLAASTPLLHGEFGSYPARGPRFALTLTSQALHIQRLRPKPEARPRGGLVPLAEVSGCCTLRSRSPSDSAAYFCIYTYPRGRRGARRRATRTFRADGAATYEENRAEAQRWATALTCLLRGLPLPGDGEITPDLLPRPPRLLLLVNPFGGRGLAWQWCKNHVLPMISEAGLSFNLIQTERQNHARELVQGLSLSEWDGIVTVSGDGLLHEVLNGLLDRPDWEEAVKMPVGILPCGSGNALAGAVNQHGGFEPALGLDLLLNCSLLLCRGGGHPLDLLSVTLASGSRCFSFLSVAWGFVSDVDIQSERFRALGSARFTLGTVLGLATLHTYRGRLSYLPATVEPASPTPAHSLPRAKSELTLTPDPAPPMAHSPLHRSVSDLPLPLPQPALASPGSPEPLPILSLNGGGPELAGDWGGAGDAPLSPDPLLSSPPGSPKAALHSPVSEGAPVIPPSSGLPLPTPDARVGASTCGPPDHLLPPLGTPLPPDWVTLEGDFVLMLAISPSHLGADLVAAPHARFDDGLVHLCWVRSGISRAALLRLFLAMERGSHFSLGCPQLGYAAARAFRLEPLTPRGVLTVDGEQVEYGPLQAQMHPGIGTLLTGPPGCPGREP
# [3] = target: T1, Sphingosine kinase 2 (Homo sapiens); conditions: at 1 µM
# [4] = target: Casein kinase II subunit alpha (Homo sapiens) (UniProt P68400); conditions: at 0.1 µM
# Casein kinase II subunit alpha (Homo sapiens), sequence (P68400 whole entry, looked up): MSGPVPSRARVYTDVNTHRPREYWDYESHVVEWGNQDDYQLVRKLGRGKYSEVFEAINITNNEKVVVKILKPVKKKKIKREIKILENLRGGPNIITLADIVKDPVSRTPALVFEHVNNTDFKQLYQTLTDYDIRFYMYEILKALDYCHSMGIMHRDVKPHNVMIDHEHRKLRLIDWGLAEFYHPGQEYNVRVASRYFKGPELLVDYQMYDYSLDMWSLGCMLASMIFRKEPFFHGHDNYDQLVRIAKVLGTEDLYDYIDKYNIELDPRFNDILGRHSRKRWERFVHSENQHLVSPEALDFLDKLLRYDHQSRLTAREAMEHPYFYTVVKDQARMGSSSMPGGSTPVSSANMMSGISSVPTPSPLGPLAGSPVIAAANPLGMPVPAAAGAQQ
# [5] = target: Casein kinase II subunit alpha (Homo sapiens) (UniProt P68400); conditions: at 1 µM
# [6] = target: T2, Inhibitor of nuclear factor kappa-B kinase subunit alpha (Homo sapiens) (UniProt O15111); conditions: at 0.1 µM
# T2 sequence (whole entry): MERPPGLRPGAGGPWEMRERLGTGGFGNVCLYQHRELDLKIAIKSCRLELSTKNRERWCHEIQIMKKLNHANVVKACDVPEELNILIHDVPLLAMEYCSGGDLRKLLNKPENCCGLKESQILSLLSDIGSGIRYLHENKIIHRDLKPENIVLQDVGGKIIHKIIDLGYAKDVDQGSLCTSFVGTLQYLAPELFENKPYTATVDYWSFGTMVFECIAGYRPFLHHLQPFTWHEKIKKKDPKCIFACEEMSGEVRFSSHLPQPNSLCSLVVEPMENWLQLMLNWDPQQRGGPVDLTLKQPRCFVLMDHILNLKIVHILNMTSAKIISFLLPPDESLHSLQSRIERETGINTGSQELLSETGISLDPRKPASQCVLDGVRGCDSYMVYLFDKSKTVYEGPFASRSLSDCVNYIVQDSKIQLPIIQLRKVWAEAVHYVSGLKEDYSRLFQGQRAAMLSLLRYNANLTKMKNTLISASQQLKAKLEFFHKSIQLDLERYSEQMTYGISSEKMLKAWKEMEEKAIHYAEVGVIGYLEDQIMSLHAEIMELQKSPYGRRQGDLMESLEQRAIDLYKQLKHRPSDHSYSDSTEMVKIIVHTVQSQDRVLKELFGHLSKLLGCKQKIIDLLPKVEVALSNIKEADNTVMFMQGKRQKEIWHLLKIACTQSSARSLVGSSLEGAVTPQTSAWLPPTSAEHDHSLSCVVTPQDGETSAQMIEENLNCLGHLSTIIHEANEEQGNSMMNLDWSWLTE
# [7] = target: T2, Inhibitor of nuclear factor kappa-B kinase subunit alpha (Homo sapiens); conditions: at 1 µM
# [8] = target: T3, Inhibitor of nuclear factor kappa-B kinase subunit beta (Homo sapiens) (UniProt O14920); conditions: at 0.1 µM
# T3 sequence (whole entry): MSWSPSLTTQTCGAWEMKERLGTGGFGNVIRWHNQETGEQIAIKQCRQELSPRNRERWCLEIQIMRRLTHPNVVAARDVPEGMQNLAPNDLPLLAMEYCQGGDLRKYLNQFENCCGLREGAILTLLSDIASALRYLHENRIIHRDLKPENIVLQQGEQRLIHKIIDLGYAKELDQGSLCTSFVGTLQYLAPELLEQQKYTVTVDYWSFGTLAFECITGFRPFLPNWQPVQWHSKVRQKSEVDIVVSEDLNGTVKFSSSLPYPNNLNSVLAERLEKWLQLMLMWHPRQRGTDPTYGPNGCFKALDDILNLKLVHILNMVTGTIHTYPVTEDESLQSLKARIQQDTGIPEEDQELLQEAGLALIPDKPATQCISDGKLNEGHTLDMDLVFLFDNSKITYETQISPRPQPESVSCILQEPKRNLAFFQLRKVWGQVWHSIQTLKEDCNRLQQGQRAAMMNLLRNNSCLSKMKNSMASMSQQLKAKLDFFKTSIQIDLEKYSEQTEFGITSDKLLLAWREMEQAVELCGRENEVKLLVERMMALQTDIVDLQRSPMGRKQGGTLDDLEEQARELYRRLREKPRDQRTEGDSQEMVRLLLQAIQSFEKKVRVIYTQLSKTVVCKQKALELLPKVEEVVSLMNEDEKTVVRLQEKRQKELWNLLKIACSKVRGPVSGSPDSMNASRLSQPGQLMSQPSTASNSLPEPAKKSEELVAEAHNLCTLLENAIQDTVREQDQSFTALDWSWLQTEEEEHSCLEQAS
# [9] = target: T3, Inhibitor of nuclear factor kappa-B kinase subunit beta (Homo sapiens); conditions: at 1 µM
# [10] = target: T4, Inhibitor of nuclear factor kappa-B kinase subunit epsilon (Homo sapiens) (UniProt Q14164); conditions: at 0.1 µM
# T4 sequence (whole entry): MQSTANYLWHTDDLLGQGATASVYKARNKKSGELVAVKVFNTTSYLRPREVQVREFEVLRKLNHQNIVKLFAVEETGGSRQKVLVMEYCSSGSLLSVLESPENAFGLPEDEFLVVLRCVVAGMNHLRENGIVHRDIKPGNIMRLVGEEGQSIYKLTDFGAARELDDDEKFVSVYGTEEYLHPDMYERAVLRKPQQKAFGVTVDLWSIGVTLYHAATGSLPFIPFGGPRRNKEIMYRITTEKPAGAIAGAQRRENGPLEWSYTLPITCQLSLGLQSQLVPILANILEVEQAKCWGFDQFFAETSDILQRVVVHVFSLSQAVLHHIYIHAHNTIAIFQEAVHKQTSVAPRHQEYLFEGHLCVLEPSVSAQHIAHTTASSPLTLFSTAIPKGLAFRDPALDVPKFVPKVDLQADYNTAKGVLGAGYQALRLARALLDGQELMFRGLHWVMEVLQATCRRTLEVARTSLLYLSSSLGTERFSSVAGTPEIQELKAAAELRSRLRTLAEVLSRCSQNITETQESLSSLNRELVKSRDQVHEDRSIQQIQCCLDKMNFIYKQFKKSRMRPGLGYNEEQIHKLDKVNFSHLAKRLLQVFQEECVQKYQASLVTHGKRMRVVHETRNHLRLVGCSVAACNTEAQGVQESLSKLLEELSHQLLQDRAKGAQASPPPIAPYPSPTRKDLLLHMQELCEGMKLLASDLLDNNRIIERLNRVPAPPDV
# [11] = target: T4, Inhibitor of nuclear factor kappa-B kinase subunit epsilon (Homo sapiens); conditions: at 1 µM
# [12] = target: T5, Serine/threonine-protein kinase Nek1 (Homo sapiens) (UniProt Q96PY6); conditions: at 0.1 µM
# T5 sequence (whole entry): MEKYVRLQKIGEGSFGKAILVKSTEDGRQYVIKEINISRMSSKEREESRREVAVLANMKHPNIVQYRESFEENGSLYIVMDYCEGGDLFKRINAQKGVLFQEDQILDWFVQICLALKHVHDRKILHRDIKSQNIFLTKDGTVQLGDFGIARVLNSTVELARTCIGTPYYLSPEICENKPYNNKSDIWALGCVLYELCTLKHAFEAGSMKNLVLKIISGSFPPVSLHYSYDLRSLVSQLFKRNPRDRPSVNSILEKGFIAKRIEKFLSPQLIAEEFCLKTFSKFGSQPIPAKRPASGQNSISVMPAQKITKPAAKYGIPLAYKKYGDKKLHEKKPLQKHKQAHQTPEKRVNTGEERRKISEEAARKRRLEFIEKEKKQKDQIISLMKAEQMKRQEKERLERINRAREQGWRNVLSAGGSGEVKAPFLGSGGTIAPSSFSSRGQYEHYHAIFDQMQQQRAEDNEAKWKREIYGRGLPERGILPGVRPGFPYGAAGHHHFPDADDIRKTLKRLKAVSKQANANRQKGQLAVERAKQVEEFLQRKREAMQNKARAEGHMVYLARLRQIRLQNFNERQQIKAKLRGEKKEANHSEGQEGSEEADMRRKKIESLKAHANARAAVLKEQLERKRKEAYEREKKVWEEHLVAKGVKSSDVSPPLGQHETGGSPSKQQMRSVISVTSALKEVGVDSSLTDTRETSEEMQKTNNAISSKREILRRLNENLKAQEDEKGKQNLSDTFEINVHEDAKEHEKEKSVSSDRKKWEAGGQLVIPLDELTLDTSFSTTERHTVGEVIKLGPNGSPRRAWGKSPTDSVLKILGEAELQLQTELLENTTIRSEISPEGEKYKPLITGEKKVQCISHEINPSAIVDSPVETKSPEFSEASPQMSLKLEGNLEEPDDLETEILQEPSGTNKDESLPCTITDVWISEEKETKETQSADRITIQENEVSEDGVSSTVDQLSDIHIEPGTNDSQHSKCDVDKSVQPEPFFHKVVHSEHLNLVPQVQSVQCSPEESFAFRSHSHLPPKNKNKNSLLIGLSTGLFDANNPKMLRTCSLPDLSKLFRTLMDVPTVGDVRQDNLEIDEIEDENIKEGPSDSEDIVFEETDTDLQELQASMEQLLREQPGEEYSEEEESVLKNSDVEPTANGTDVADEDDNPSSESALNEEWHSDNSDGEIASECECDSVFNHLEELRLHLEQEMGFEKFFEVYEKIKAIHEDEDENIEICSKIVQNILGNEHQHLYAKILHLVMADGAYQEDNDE
# [13] = target: T5, Serine/threonine-protein kinase Nek1 (Homo sapiens); conditions: at 1 µM
# [14] = target: T6, Serine/threonine-protein kinase Nek2 (Homo sapiens) (UniProt P51955); conditions: at 0.1 µM
# T6 sequence (whole entry): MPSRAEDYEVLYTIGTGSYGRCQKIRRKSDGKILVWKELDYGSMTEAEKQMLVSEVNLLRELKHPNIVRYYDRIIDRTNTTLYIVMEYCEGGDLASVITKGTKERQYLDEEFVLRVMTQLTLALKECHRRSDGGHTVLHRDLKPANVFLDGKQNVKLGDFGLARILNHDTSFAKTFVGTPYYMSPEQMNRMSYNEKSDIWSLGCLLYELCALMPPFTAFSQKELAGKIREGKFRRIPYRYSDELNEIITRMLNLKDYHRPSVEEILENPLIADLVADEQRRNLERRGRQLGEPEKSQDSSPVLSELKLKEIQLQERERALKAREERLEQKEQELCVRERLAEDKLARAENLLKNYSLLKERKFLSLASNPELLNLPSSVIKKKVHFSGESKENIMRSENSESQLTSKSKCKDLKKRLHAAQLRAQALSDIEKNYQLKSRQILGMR
# [15] = target: T6, Serine/threonine-protein kinase Nek2 (Homo sapiens); conditions: at 1 µM
# [16] = target: Serine/threonine-protein kinase Nek6 (Homo sapiens) (UniProt Q9HC98); conditions: at 0.1 µM
# Serine/threonine-protein kinase Nek6 (Homo sapiens), sequence (Q9HC98 whole entry): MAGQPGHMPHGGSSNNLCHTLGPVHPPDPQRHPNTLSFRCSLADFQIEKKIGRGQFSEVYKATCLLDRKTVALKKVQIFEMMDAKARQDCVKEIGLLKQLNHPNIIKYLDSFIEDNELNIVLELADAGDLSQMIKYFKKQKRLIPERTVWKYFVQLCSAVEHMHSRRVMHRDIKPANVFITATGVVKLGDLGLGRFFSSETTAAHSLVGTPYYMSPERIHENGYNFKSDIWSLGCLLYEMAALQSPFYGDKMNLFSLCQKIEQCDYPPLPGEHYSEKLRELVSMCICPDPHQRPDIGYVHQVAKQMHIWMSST
# [17] = target: Serine/threonine-protein kinase Nek6 (Homo sapiens) (UniProt Q9HC98); conditions: at 1 µM
# [18] = target: Serine/threonine-protein kinase Nek7 (Homo sapiens) (UniProt Q8TDX7); conditions: at 0.1 µM
# Serine/threonine-protein kinase Nek7 (Homo sapiens), sequence (Q8TDX7 whole entry, looked up): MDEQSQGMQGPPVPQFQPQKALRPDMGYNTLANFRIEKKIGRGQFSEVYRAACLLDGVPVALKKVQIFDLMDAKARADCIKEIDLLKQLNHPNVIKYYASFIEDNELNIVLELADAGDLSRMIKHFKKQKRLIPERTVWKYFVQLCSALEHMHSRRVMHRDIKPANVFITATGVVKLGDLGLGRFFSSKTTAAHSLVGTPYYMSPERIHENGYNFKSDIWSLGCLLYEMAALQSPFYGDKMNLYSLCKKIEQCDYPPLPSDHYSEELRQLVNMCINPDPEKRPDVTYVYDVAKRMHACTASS
# [19] = target: Serine/threonine-protein kinase Nek7 (Homo sapiens) (UniProt Q8TDX7); conditions: at 1 µM
# [20] = target: T7, Serine/threonine-protein kinase Nek9 (Homo sapiens) (UniProt Q8TD19); conditions: at 0.1 µM;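 also: reported value is the mean percent inhibition of NEK9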
# T7 sequence (whole entry): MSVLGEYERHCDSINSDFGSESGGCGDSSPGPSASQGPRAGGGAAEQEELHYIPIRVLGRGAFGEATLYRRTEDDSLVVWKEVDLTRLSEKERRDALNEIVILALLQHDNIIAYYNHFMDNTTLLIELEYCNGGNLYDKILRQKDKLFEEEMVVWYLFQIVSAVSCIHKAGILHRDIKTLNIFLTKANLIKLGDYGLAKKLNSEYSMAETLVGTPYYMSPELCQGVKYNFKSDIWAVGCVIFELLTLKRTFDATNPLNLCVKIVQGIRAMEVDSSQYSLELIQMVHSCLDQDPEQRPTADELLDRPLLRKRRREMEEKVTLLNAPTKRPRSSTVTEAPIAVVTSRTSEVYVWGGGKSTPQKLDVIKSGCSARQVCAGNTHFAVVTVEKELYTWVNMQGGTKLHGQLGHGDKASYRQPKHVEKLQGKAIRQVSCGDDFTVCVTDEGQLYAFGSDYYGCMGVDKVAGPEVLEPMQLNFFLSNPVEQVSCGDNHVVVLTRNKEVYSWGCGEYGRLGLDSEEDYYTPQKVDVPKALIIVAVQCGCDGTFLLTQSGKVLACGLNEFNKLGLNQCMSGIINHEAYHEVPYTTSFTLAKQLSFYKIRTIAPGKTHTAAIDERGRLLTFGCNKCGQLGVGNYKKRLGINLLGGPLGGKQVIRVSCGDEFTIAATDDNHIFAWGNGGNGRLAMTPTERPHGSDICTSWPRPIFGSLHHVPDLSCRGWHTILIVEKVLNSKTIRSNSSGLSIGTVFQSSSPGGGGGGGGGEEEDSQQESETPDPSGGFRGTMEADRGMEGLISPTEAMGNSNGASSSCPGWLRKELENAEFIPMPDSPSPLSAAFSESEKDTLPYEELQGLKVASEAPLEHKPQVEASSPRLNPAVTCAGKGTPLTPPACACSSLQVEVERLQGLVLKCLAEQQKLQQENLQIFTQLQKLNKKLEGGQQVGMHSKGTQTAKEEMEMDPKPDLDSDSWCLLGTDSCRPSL
# Sphingosine kinase 1 (Homo sapiens), sequence (Q9NYA1 whole entry): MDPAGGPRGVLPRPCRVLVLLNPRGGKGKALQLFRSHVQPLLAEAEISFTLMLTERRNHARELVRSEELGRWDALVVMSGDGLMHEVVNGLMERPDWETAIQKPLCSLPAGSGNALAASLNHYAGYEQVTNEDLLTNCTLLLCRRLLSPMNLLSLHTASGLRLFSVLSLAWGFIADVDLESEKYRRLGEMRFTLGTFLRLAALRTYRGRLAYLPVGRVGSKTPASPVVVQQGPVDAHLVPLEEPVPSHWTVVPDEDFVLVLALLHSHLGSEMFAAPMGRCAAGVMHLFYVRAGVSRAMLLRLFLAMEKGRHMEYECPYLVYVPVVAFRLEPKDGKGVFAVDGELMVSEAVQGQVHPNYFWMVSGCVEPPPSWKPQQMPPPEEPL
smiles,measurement,setting,value
CCn1c(-c2nonc2N)nc2c(C#CC(C)(C)O)nc(CN3CCCC3)cc21,inhibition,[1],0.08%
same,inhibition,[2],2.01%
same,inhibition,[3],1.13%
same,inhibition,[4],-0.41%
same,inhibition,[5],0.78%
same,inhibition,[6],-1.06%
same,inhibition,[7],0.78%
same,inhibition,[8],-1.14%
same,inhibition,[9],-3.01%
same,inhibition,[10],5.75%
same,inhibition,[11],30%
same,inhibition,[12],0.5%
same,inhibition,[13],2.97%
same,inhibition,[14],-0.01%
same,inhibition,[15],1.09%
same,inhibition,[16],1.01%
same,inhibition,[17],-0.68%
same,inhibition,[18],2.37%
same,inhibition,[19],0.41%
same,inhibition,[20],-0.93%

# Reference: ChEMBL document CHEMBL1961873, “Compounds: GSK PKIS; Assays: Nanosyn kinase panel” (2012)
